test: basal 3T3-L1 adipocyte mitochondrial potential changes, profiling panel, cell-based, JC-1 fluorescence, 3T3-L1 adipocytes, 24 h, 100 nL compound (AID 1168); conditions: JC-1 mitochondrial fluorescence, higher = more signal, called active from +8 up or from −8 down; note: test concentration not given here

z-score, inactive:
[N-]=[N+]=Nc1ccccc1[C@H]1OC(c2ccc(OCCCO)cc2)=N[C@@]1(Cc1ccccc1)C(=O)N1CCOCC1 0.598
CN1C(=O)C2C=CC(C(O)c3ccccc3)N(N3CCCCC3)C2C1=O (stereo not given) 0.651
C=CCC(OC(C)=O)[C@@H]1[C@@H](N(Cc2ccc(-c3ccccc3)cc2)C(=O)Cc2ccc(F)cc2)c2cc(OCCCO)ccc2N1C(=O)c1ccc2ccccc2c1 (stereo not given in full) -0.413
COc1cc(CO)cc(I)c1O[C@H]1C=C(C(=O)NCCO)C[C@@H](N(C(=O)c2cc3ccccc3oc2=O)C2CCCCCC2)[C@@H]1O -1.51
CCCNC(=O)[C@@]1(Sc2ccc(C)cc2)CC(=O)N(Cc2ccccc2C(F)(F)F)[C@@H]1c1ccc(CO)cc1I -1.02
NC(=O)[C@@H]1[C@H]2C(=O)O[C@H](c3ccccc3)[C@H](c3ccccc3)N2[C@H](c2ccc(OCCO)cc2)[C@@]12C(=O)Nc1ccc(C#CC3=CCCCC3)cc12 0.396
COCCCNC(=O)[C@@]1(Cc2ccccc2)N=C(c2ccc(OCCCO)cc2)O[C@H]1c1ccccc1CN=[N+]=[N-] 0.571
Cc1ccc(C2C3C(=O)CC4C(=O)N(c5ccccc5)C(=O)C4C3CN2S(=O)(=O)c2ccc(C)cc2)cc1 (stereo not given) 0.134
O=C(NC1CC1)[C@@H]1c2ccccc2C(=O)N(Cc2cc(F)cc(C(F)(F)F)c2)[C@H]1c1ccc(CO)cc1 -0.587
COc1cc2c(cc1O)C(c1cccs1)N(Cc1cccc(OC(F)(F)F)c1)CC2 (stereo not given) -0.019
CCOC(=O)C1=CC[C@@H](c2ccccc2)N(S(=O)(=O)c2ccc(C)cc2)[C@H]1c1ccc(CC)cc1 -0.149
CN1CCC(CCCO)=CC1c1cccs1 (stereo not given) -1.51
CCCCCN1CC=CC23O[C@@H]4C=CCOC(=O)[C@@H]4[C@H]2C(=O)N(C(C)CO)[C@@H]3C1=O (stereo not given in full) 0.282
Cc1ccc(S[C@]2(C(=O)NCC(C)C)CC(=O)N(Cc3cc(C(F)(F)F)cc(C(F)(F)F)c3)[C@@H]2c2ccc(CO)cc2)cc1 -0.612
CC1CC/C=C\[C@H]2OC34C=CCN(Cn5nnc6ccccc65)C(=O)[C@H]3N(CCCCCO)C(=O)[C@@H]4C2C(=O)O1 (stereo not given in full) 0.516
COc1ccc([Si](C)(C)[C@@H]2[C@@H](CCO)O[C@]3(C(=O)N(Cc4cccc(N5CCOC5=O)c4)c4ccccc43)[C@H]2C)cc1 1.05
CCCCN1CC=CC23O[C@@H]4C=CCCOC(=O)C4[C@H]2C(=O)N(CCCCCO)[C@@H]3C1=O (stereo not given in full) 0.615
COc1ccc(CCNC(=O)[C@@]2(C)c3ccccc3C(=O)N(c3ccc(C)cn3)[C@H]2c2ccc(CO)cc2)cc1 1.22
COC(=O)[C@@]1(Cc2ccc(OC)cc2)[C@H]2c3cc(C(=O)N4CCCC4)n(Cc4nc5ccccc5[nH]4)c3C[C@H]2CN1C(=O)c1ccccc1 -0.773
[N-]=[N+]=NCc1ccccc1[C@@H]1OC(c2ccc(OCCCO)cc2)=N[C@]1(CCS(=O)(=O)c1ccccc1)C(=O)N1CCOCC1 0.78
CCOC(=O)C1=CC[C@H]2C(=O)N(c3ccccc3)C(=O)[C@@H]12 -1.28
COC(=O)[C@@]1(Cc2ccc(F)cc2)[C@H]2c3cc(C(=O)N(C)C)n(Cc4ccc(C)o4)c3C[C@H]2CN1C(=O)c1ccccc1 -1.72
OCCCC1=CC(C2CC2)N(Cc2cccc(OC(F)(F)F)c2)CC1 (stereo not given) 0.319
CCOc1cc(C(O)C2C=CC3C(=O)N(c4ccccc4)C(=O)C3N2Nc2ccc(C(C)C)cc2)ccc1O (stereo not given) -0.457
CO[C@H]1O[C@H](CO)[C@@H](OC(=O)Nc2ccccc2)[C@@H]2OC(=O)[C@@H](Cc3ccc4ccccc4c3)C/C=C/C[C@H](Cc3ccc4ccccc4c3)C(=O)O[C@@H]12 0.688
CCOC(=O)C[C@H]1[C@H](OC(=O)c2ccc(C(=O)c3ccccc3)cc2)[C@@H](NC(=O)Cc2ccc(OC)cc2)c2cc(OCCCO)ccc2N1C(=O)c1ccc2ccccc2n1 2.22
C=CC[C@]1(C(=O)N2CCOCC2)N=C(c2ccc(OCCCO)cc2)O[C@H]1c1ccccc1N=[N+]=[N-] 1.17
NC(=O)[C@@H]1[C@H]2C(=O)O[C@H](c3ccccc3)[C@H](c3ccccc3)N2[C@H](c2ccc(O)cc2)[C@@]12C(=O)Nc1ccc(C#CC3=CCCCC3)cc12 -1.58
COCCCNC(=O)[C@]1(Cc2ccccc2)N=C(c2ccc(OCCCO)cc2)O[C@@H]1c1ccccc1CN=[N+]=[N-] -0.0892
CC(C)(C)OC(=O)CC[C@]1(C(N)=O)N=C(c2ccc(OCCCO)cc2)O[C@H]1c1ccccc1 -0.709
O=C1C2C=CC(C(O)C=Cc3ccc([N+](=O)[O-])cc3)N(Nc3ccccc3F)C2C(=O)N1c1ccccc1 (stereo not given) -1.55
C=C(CCCC)/C(=C/C[C@@H](OC(C)=O)c1ccccc1OCCO)c1cc(C(=O)OC)ccc1OC 0.478
O=C1C2C=CC(C(O)c3ccc(F)cc3)N(Nc3ccc([N+](=O)[O-])cc3)C2C(=O)N1c1ccccc1 (stereo not given) -0.287
CC(=O)NCCCC[C@@H]1NC(=O)[C@H]2C[C@@H](C(=O)O)[C@@H](c3ccc(O)cc3)N2C1=O 0.328
COc1ccc([Si](C)(C)[C@H]2[C@H](CCn3cc([C@H](O)c4ccccc4)nn3)O[C@@]3(C(=O)N(C)c4ccccc43)[C@@H]2C)cc1 0.331
